Measurements as given in the supplement of paper PMC11732987, “Enantioselective OTUD7B fragment discovery through chemoproteomics screening and high-throughput optimisation” (Communications Chemistry, 2025).

Experiments:
Assay in all cases: log2 ratio of Biotin-Ahx-Ub-VS probe labelling (fragment/DMSO); higher = less target engagement (more negative = stronger competition), active = hit call of the paper (q ≤ 0.05, log2 ratio ≤ -1)
Settings in all cases: compound concentration: 200 uM; treatment time: 3 h
[1] = target: USP9X (UniProt Q93008)
Procedure, shortened: (§1)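 HEK293T lysate (495 µg per sample, in Tris/CHAPS/IGEPAL buffer with protease inhibitors) was exposed in triplicate for 3 h to fragment at 200 µM or to vehicle, then to Biotin-Ahx-Ub-VS at 0.5 µM final for 1 h. Labelled DUBs were enriched on NeutrAvidin, digested with LysC and trypsin, and analysed by diaPASEF LC-MS/MS. Spectronaut label-free quantities were normalised to the global median, and values are average log2 ratios of fragment over vehicle from an unpaired t-test. Only proteins with ≥2 unique peptides were used.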

[2] = target: UniProt O00487
Procedure, shortened: as §1

[3] = target: UniProt O00507
Procedure, shortened: as §1

[4] = target: UniProt P51784
Procedure, shortened: as §1

[5] = target: T1, UniProt Q5T2D3
T1 sequence (whole entry): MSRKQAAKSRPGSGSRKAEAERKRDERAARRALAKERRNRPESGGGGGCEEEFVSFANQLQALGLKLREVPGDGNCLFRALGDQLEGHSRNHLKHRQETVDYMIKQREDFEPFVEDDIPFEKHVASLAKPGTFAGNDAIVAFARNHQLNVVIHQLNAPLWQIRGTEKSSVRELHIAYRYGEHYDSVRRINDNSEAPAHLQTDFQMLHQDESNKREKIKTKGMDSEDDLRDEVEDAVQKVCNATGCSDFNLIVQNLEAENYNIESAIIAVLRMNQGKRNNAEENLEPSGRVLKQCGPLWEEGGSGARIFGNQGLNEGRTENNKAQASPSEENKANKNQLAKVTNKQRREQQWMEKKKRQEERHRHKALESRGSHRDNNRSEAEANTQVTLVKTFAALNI
Procedure, shortened: as §1

[6] = target: T2, UniProt Q8TE49
T2 sequence (whole entry): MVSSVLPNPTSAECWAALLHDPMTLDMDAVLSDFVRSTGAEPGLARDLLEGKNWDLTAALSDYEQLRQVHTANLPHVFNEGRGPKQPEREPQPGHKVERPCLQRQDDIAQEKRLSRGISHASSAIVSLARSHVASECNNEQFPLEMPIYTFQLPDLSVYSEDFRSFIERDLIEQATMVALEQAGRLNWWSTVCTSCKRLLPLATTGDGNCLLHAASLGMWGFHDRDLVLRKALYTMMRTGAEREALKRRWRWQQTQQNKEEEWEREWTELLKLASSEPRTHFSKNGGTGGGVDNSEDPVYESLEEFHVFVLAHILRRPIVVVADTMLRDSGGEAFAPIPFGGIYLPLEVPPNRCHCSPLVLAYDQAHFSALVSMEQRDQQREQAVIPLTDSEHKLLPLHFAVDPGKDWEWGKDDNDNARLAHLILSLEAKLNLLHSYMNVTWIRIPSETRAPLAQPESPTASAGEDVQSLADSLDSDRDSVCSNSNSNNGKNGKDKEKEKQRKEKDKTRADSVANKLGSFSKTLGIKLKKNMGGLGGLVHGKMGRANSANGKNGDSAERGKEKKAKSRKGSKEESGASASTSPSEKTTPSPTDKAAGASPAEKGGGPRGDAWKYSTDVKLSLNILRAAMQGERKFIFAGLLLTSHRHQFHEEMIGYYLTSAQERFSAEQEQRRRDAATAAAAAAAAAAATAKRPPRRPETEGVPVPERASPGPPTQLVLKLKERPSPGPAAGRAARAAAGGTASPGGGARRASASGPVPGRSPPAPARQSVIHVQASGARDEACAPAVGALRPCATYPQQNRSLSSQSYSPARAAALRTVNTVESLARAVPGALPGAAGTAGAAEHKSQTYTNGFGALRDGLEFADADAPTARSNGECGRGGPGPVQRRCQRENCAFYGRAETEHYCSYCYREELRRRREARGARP
Procedure, shortened: as §1

[7] = target: T3, UniProt Q9P2H5
T3 sequence (whole entry): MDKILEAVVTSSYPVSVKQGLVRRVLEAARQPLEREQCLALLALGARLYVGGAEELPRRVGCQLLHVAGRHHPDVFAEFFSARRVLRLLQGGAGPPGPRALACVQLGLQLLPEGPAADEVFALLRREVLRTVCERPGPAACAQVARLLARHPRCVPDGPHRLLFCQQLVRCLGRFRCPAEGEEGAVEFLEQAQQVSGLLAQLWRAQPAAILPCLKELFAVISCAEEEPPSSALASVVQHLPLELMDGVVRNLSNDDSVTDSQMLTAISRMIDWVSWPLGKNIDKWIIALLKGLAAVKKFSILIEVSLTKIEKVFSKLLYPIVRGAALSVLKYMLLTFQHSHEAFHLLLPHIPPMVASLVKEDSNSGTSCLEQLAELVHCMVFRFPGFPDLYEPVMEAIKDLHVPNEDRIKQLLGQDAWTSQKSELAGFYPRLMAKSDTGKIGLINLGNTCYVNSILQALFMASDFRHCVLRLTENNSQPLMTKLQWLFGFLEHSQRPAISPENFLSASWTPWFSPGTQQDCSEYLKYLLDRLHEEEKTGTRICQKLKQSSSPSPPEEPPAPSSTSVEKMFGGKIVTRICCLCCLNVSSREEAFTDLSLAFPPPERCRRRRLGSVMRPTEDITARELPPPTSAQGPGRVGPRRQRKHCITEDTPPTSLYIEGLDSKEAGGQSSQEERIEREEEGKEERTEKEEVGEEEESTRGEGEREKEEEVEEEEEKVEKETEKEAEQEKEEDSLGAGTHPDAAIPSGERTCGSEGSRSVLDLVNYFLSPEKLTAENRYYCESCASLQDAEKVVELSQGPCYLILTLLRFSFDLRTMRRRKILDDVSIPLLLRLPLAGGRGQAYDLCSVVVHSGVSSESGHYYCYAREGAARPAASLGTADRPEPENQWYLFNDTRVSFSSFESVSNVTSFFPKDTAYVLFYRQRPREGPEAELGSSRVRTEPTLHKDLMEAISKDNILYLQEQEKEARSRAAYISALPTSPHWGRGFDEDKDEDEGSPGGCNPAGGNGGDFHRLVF
Procedure, shortened: as §1

[8] = target: T4, UniProt Q9UGI0
T4 sequence (whole entry): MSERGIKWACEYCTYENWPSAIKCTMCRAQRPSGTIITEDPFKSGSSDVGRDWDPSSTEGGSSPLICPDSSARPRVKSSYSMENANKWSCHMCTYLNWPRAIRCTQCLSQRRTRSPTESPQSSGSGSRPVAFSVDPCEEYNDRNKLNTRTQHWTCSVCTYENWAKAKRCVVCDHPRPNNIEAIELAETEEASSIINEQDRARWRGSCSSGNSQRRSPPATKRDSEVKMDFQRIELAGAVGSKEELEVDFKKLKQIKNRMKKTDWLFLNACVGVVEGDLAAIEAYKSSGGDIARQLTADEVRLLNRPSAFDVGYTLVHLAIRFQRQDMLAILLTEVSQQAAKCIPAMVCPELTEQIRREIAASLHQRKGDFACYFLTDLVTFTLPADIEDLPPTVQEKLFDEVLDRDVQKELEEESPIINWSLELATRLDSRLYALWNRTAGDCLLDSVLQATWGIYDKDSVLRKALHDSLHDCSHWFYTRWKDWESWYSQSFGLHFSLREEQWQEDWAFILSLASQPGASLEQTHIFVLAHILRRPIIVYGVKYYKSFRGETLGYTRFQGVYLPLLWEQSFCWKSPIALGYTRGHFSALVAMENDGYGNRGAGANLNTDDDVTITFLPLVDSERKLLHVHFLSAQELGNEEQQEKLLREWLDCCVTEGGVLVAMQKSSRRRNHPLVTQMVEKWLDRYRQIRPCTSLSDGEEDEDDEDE
Procedure, shortened: as §1

[9] = target: T5, YOD1 (UniProt Q5VVQ6)
T5 sequence (whole entry): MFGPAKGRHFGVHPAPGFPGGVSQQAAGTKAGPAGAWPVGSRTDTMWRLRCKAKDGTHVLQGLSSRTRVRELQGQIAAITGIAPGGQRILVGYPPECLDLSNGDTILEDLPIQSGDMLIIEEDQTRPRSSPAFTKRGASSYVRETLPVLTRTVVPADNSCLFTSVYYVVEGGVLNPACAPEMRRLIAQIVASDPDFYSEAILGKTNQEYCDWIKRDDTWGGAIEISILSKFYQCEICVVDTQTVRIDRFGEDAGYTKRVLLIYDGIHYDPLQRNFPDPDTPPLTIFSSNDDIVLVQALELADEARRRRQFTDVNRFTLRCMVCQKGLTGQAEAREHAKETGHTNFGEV
Procedure, shortened: as §1

Measured: log2 ratio of Biotin-Ahx-Ub-VS probe labelling

Sequence of UniProt O00487 (O00487 whole entry): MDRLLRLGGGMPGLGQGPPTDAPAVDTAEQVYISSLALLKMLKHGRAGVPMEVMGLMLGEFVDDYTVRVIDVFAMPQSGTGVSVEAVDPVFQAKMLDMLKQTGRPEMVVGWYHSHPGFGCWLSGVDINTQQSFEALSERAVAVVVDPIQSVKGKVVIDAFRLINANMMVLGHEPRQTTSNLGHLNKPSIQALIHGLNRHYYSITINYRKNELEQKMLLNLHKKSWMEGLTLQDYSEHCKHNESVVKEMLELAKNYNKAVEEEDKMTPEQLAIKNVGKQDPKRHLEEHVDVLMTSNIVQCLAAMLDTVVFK
Sequence of UniProt P51784 (P51784 whole entry): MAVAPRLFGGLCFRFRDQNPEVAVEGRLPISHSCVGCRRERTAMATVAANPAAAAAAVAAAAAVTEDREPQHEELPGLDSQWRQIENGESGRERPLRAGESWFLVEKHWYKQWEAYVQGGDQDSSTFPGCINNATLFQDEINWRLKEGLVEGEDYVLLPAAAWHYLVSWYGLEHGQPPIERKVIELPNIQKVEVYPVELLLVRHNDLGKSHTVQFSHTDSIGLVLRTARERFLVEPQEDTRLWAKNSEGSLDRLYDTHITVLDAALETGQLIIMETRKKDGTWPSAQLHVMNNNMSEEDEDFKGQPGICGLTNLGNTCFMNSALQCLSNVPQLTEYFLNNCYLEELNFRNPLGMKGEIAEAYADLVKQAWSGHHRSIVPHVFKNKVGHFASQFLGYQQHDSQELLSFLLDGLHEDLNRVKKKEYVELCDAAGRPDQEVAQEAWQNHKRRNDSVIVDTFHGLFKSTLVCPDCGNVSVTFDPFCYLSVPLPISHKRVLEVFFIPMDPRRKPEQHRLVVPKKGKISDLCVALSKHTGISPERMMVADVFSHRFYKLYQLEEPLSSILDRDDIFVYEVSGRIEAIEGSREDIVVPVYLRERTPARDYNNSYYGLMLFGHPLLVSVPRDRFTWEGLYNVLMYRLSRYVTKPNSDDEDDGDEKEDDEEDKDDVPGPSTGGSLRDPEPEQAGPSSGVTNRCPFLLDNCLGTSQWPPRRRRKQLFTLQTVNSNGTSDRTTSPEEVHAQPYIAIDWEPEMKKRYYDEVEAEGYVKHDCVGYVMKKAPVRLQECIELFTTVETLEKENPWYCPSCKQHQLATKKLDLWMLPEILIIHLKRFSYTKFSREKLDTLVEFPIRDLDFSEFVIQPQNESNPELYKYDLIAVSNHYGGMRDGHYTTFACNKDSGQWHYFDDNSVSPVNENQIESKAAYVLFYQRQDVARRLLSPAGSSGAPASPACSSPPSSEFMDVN
Sequence of UniProt O00507 (O00507 whole entry): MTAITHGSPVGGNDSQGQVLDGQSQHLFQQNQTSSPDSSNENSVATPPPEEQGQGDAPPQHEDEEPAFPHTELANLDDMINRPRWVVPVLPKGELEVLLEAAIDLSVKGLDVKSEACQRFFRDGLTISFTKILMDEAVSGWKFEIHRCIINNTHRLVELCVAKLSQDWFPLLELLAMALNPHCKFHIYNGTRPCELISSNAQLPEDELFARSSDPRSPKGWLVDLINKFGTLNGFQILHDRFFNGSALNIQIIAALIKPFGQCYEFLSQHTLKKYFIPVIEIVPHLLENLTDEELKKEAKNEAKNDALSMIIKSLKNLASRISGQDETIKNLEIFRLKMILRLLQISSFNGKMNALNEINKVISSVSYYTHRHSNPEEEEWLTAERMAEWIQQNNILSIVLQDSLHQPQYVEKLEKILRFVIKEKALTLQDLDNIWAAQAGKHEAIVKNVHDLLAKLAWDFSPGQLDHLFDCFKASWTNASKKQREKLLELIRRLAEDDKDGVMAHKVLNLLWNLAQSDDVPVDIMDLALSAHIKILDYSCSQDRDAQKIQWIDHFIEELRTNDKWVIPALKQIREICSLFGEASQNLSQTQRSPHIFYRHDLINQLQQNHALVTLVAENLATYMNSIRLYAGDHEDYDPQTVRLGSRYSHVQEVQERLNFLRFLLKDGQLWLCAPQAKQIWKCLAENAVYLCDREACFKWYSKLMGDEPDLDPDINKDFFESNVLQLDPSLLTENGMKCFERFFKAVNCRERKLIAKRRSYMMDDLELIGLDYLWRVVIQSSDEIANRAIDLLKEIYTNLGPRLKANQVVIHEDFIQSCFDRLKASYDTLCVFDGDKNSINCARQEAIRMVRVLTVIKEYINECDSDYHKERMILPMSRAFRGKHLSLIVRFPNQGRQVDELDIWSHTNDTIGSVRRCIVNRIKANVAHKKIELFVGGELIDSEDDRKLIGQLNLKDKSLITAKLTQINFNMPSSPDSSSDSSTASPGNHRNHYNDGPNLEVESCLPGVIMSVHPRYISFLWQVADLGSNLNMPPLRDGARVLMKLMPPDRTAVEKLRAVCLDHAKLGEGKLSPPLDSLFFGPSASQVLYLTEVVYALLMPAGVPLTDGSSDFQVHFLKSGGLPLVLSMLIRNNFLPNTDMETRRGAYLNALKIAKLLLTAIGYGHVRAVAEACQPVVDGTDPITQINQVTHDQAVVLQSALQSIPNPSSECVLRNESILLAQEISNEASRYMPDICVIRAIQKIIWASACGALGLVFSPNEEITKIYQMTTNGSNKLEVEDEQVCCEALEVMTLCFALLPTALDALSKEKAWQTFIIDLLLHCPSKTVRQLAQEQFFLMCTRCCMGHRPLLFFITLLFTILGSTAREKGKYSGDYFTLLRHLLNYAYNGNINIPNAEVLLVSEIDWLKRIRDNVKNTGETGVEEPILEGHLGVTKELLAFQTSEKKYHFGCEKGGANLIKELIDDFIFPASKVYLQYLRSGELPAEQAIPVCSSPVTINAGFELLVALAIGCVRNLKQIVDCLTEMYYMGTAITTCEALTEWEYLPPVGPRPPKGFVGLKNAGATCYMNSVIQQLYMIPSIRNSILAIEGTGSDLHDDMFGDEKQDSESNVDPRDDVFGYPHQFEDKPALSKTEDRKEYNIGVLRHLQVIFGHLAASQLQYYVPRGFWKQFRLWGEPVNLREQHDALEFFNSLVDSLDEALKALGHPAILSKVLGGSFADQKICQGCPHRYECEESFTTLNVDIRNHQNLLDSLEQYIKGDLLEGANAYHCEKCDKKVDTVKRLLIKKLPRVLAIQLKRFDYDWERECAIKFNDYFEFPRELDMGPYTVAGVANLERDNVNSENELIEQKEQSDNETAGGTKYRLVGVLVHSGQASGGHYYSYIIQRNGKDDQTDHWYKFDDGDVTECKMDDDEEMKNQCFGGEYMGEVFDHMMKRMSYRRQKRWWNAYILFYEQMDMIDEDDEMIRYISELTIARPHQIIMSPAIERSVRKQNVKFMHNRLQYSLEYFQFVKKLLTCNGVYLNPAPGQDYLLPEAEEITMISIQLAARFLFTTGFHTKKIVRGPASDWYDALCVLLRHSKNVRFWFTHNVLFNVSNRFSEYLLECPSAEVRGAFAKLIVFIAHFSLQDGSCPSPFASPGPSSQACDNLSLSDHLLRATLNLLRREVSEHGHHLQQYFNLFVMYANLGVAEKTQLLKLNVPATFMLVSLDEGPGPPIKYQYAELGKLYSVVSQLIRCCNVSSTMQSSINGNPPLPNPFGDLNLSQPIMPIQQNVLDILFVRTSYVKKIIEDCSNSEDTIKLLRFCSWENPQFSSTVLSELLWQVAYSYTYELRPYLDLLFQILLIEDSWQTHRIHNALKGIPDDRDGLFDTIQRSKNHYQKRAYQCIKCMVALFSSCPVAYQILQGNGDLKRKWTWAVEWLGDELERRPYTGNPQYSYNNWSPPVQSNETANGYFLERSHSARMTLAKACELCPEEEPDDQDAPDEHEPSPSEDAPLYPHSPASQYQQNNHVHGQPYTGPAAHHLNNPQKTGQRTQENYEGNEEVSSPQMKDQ

O=C(CCl)N1CCCC1c1ccsc1 (centres undefined)
inactive: [1] -0.231 | [2] -0.138 | [3] -0.118 | [4] -0.115 | [5] -0.188 | [6] -0.72 | [7] -0.412 | [9] 0.14
active: [8] -1.53
